Compound activity as filed in PubChem.
D2 PAM-1: HTS Assay for Positive Allosteric Modulators of the Human D2 Dopamine Receptor: Primary Screen for Potentiators | D(2) dopamine receptor (Homo sapiens), P14416 | potentiation, % at 10 µM | HEK293 T-REx D2, calcium flux, EC20 dopamine potentiation | actives 0.34% (n = 340,000);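 active means potentiation over 3 SD above the plate norm, cut at about 30% in these data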; further: 0% is about no effect
Target sequence (P14416 whole entry, looked up): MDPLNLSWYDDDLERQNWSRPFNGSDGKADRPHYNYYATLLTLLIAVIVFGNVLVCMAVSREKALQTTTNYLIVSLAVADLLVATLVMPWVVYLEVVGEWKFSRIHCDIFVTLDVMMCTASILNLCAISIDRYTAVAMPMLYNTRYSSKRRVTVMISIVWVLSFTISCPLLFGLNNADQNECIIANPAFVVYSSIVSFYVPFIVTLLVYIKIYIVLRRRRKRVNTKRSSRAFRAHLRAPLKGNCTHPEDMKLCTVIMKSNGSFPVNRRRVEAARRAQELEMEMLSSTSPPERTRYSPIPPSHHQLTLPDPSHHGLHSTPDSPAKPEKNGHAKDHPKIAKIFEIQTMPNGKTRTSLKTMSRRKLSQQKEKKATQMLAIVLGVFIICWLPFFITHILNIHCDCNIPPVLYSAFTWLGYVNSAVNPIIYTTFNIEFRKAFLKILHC
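Using a no-wash calcium dye in inducible, force-coupled HEK293 Trex cells expressing D2, we tracked fluorescence each second for 180 s after compound, then for 180 s after EC20 dopamine to detect augmented signalling.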
D2 PAM-2: Beta-Arrestin HTS for Positive Allosteric Modulators of the Human D2 Dopamine Receptor: Potentiators | D(2) dopamine receptor (Homo sapiens), P14416 | DiscoveRx D2 beta-arrestin cells, luminescence, 90 min; 100% = 57 uM dopamine signal | potentiation, % (concentration not given with the values) | actives 0.23% (n = 360,000); in the data active means potentiation above about 50%; inconclusive means mostly about 30% to 49%
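D2 cells co-treated with compound plus 50 nM dopamine (EC20) for 90 min at 37 deg C to detect potentiation. Beta-arrestin recruitment was read as enzyme-fragment luminescence after 1 h at ambient temperature. Full response was set by 57 uM dopamine.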
D2 antag: HTS Assay for Allosteric Antagonists of the Human D2 Dopamine Receptor: Primary Screen for Antagonists; D(2) dopamine receptor (Homo sapiens), P14416; HEK293 TREx D2 cells, calcium flux, dopamine EC80; inhibition, % at 10 µM; actives 2% (n = 340,000); in the data active means inhibition above about 30%; inactive means below that, where a call was filed; further: 0% is about no effect
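Calcium flux kinetic readout in an inducible HEK293 TREx D2 line plated overnight at 30 C. After 180 s compound exposure, an EC80 dopamine challenge follows with another 180 s kinetic read to detect antagonism.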
LDHA block: qHTS assay for inhibitors of human lactate dehydrogenase; L-lactate dehydrogenase A chain (Homo sapiens), P00338; purified LDHA, NADH/diaphorase-resazurin fluorescence; stronger effect = lower value; activity change, % (values are at about 110 or 230 µM); actives 0.15% (n = 480,000); in the data active means activity change below about -30%; inconclusive means mostly about -25% to -30%;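 further: plate controls were DMSO wells for no effect and wells without enzyme for full effect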
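Remaining NADH was detected by diaphorase (0.133 mg/mL) converting 37 µM resazurin to fluorescent resorufin, read at 0 and 20 minutes. The preceding 5-minute room-temperature reaction used 2 nM LDHA, 0.2 mM sodium pyruvate and 0.06 mM NADH at pH 7.4.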
D2 ag-1: HTS Assay for Allosteric Agonists of the Human D2 Dopamine Receptor: Primary Screen for Agonists. D(2) dopamine receptor (Homo sapiens), P14416. HEK293 T-REx D2 cells, calcium flux agonist mode. activation, % at 2 µM. actives 0.53% (n = 340,000);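 active means activation over 3 SD above normal in the single-dose calcium agonist read, cut at about 30% in these data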; further: 0% is about no effect
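In this primary screen, compounds producing a positive calcium signal within 180 s of addition to tetracycline-induced, force-coupled HEK293 Trex D2 cells are flagged; cells are dye-loaded with a no-wash calcium kit beforehand.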
D2 ag-2: Beta-Arrestin HTS for Positive Allosteric Modulators of the Human D2 Dopamine Receptor: Agonists; D(2) dopamine receptor (Homo sapiens), P14416; DiscoveRx PathHunter D2 beta-arrestin, luminescence, 90 min; 100% = 57 uM dopamine signal; activation, % (no concentration beside the values); actives 0.084% (n = 360,000); AID 624465, 2012; in the data active means activation above about 40%; inconclusive means between about 15% and that limit
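DiscoveRx PathHunter D2 beta-arrestin cells (2,100/well) attached overnight, then compound-stimulated 90 min at 37 C in HBSS/10 mM HEPES/0.1% Tween-20 buffer; beta-galactosidase complementation read by luminescence after 1 h at ambient temperature. Dopamine 57 uM final (EC100) as control.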
Starred values were filed as active, the others as inactive. Compounds with a hit are over-represented: about 2.1% of the library has one in this group of screens.

For CCOc1ccc(NS(=O)(=O)c2ccc(OCC(=O)N3CCCC3)cc2)cc1 the results were D2 PAM-1 11, D2 PAM-2 3, D2 antag 51*, LDHA block -2, D2 ag-1 0 and D2 ag-2 2.
`COc1ccc(C2Nc3cccc4cccc(c34)N2)cc1Br` gave D2 PAM-1 16, D2 PAM-2 54*, LDHA block 3 and D2 ag-2 7.
Screening O=C(c1ccc(=O)[nH]c1)N1CCN(S(=O)(=O)c2ccccc2)CC1 returned D2 PAM-1 23, D2 PAM-2 0, D2 antag 31*, LDHA block -7, D2 ag-1 0 and D2 ag-2 -4.
CCn1c(CN2CCOCC2)nnc1SCC(=O)c1cc(C)n(CC)c1C was read as LDHA block 1.
Screening O=C(COC(=O)c1ccccc1SCC(=O)N1CCCC1)Nc1ccccc1C(F)(F)F returned D2 PAM-1 1, D2 PAM-2 -22, D2 antag 31*, LDHA block -3, D2 ag-1 -1 and D2 ag-2 -4.
O=C(CCCCCn1c(=S)[nH]c2ccc(N3CCOCC3)cc2c1=O)NCc1cccc(Cl)c1 was read as D2 PAM-1 39*, D2 PAM-2 -3, D2 antag 0, LDHA block -1, D2 ag-1 -1 and D2 ag-2 8.
Screening COc1ccc(/C=C/C(=O)c2ccc(C(=O)/C=C/c3ccc(OC)c(OC)c3)cc2)cc1OC returned D2 PAM-1 1, D2 PAM-2 -2, D2 antag 34*, LDHA block -8, D2 ag-1 3 and D2 ag-2 6.
Screening Cn1c(CCC(=O)O)nc2cc(S(=O)(=O)N3CCCCC3)ccc21 returned D2 PAM-1 19, D2 PAM-2 -3, D2 antag 33*, LDHA block -2, D2 ag-1 0 and D2 ag-2 6.
For CCN(CC)C(=O)CN1CCN(c2ccccc2F)CC1 the results were D2 PAM-1 -7, D2 PAM-2 -18, D2 antag 7, LDHA block -8, D2 ag-1 0 and D2 ag-2 0.
Screening O=C(c1cc(-c2csc(-c3ccccc3)n2)c[nH]1)N1CCCC1 returned LDHA block -7.
For CC(C)C(=O)NC(=S)Nc1ccc(NC(=O)c2cccc(Cl)c2)cc1 the results were LDHA block 1.
Screening COC(=O)c1ccc2c(c1)NC(=O)C(N1CCCCC1)S2 (stereo not drawn) returned D2 PAM-1 -1, D2 PAM-2 -3, D2 antag 2, LDHA block -4, D2 ag-1 0 and D2 ag-2 0.
Screening S=C(Nc1cccc(Cl)c1)NC1CCCCC1 returned D2 PAM-1 -5, D2 PAM-2 -9, D2 antag -8, LDHA block -4, D2 ag-1 -1 and D2 ag-2 -2.
Cc1cc(=O)oc2cc(OC(C)C(=O)NC3CCCC3)ccc12 (stereo not drawn) was read as D2 PAM-1 -16, D2 PAM-2 -5, D2 antag 2, LDHA block -2, D2 ag-1 1 and D2 ag-2 5.
Cc1cc(N2CCC(N(C)C3CCCC3)CC2)nc2cc(O)ccc12 was read as D2 PAM-1 6, D2 PAM-2 -6, D2 antag 48*, LDHA block 0, D2 ag-1 0 and D2 ag-2 -3.
CCOC(=O)c1cc(NC(=O)c2cccc(-c3cc4ccccc4oc3=O)c2)ccc1N1CCOCC1 was read as LDHA block 5.
COCCN(C(=O)c1cc(-c2ccco2)nc2ccccc12)c1c(N)n(CC(C)C)c(=O)[nH]c1=O was read as LDHA block -2.
CCSc1nc2ccccc2n1CC(=O)OC was read as D2 PAM-1 0, D2 PAM-2 -6, D2 antag -6, LDHA block -3, D2 ag-1 0 and D2 ag-2 -4.
For Cc1nnc(NC(=O)CCc2ccc(-c3ccccc3)o2)s1 the results were LDHA block -4.
For Nc1nnc(SCC(=O)Nc2cc(C(F)(F)F)ccc2N2CCOCC2)s1 the results were D2 PAM-1 2, D2 PAM-2 -9, D2 antag 87*, LDHA block -12, D2 ag-1 0 and D2 ag-2 -2.
Screening COc1ccc(-c2cc3ccccc3oc2=O)cc1NC(=O)c1ccc([N+](=O)[O-])o1 returned D2 PAM-1 -6, D2 PAM-2 101*, D2 antag -13, LDHA block -3, D2 ag-1 0 and D2 ag-2 11.
`CN1CCN(C(=O)CSc2nc(-c3cccs3)ccc2C#N)CC1` gave D2 PAM-1 37*, D2 PAM-2 -5, D2 antag -5, LDHA block -2, D2 ag-1 -1 and D2 ag-2 2.
CCc1ccccc1NC(=O)NC1CC2CCC(C1)N2Cc1cccs1 (stereo not drawn) was read as D2 PAM-1 -18, D2 PAM-2 -26, D2 antag 55*, LDHA block -1, D2 ag-1 -1 and D2 ag-2 -3.
For COC(=O)COc1ccc2c(=O)c(-c3ccc4c(c3)OCCO4)coc2c1 the results were LDHA block 1.
CCN(CC)C(=O)Cn1cc(S(=O)(=O)CC(=O)Nc2ccc3c(c2)OCCO3)c2ccccc21 was read as D2 PAM-1 -1, D2 PAM-2 -2, D2 antag -3, LDHA block 2, D2 ag-1 1 and D2 ag-2 1.
COc1cc(/C=N/NC(=O)c2ccc(-c3ccccc3)cc2)cc(OC)c1OC was read as D2 PAM-1 -1, D2 PAM-2 -13, D2 antag -3, LDHA block 0, D2 ag-1 2 and D2 ag-2 0.
COc1cc(NC(=O)COc2cccc(OC)c2)cc(OC)c1 was read as D2 PAM-1 -3, D2 PAM-2 -1, D2 antag -14, LDHA block -1, D2 ag-1 -2 and D2 ag-2 0.
For O=S(=O)(c1ccc(N=C2NN=C(c3cc(F)ccc3F)CS2)cc1)N1CCOCC1 the results were D2 PAM-1 30*, D2 PAM-2 15, D2 antag 18, LDHA block 0, D2 ag-1 0 and D2 ag-2 -3.
Screening CC(C)Cn1c2c(c(=O)[nH]c1=O)C(c1ccc(F)cc1)C1=C(COC1=O)N2 (stereo not drawn) returned LDHA block -1.
